Drawing on PubChem BioAssay (NCI), this text covers growth inhibition for 40 compounds.

Compounds without any hit were thinned out: in the full panel of roughly 79,000, 15% have a hit. Values without a mark were called inactive. Calls of active or inactive are those of the source. Rule as the data show it: active = growth inhibition above about 70%; inactive = the rest.

One experiment in a line: NCI Yeast Anticancer Drug Screen. Data for the rad50 strain (AID 155).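 Also: 0% = growth of vehicle-only cultures of the same strain.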 Conditions: S. cerevisiae rad50 strain growth inhibition; at 50.0 µM; active compounds read high. The essentials:
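Readout: growth inhibition relative to vehicle-treated cultures. Compound exposure was carried out in a genetically defined yeast strain deficient in DNA damage repair.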
`CN(CCc1ccccn1)C(=S)N/N=C/c1ccccn1`: the growth inhibition was 77% (active).

With `CC(C)CC(C)N=C1CC2CCC1(C)C2(C)C` (stereo not given), the growth inhibition is -32.3%.

As to `COC1OC(OC)c2cc([N+](=O)[O-])ccc21` (stereo not given), the growth inhibition was 9.9%.

For the compound `CCC(=O)c1ccc(OC(=O)Nc2ccc(Cl)cc2[N+](=O)[O-])cc1`, the growth inhibition was 2.25%.

On to `CCCCCCC(=O)CC1(C(=O)OC)NC(=S)NC(=O)C1C#N` (stereo not given), for which the growth inhibition is 18.1%.

For `CCCCCC[N+]12CC=C3COC(=O)C(C)(O)C(C)(O)C(C)C(=O)OC(CC1)C32` (stereo not given), the growth inhibition is 0.7%.

Turning to `Cc1cc(C)[n+](C)c(/C=C/c2ccc([N+](=O)[O-])cc2)n1`, the growth inhibition was 14.2%.

Turning to `CC1(c2ccccc2)SCCS1`, the growth inhibition is 4.9%.

For the compound `COC(=O)c1ccc(O)c(CN(C)C)c1`, the growth inhibition is 26.6%.

With `Cc1ccc(CO)cc1`, the growth inhibition is 13.9%.

For `NC(=S)N/N=C/c1ccccc1S(=O)(=O)O`, the growth inhibition is 1.9%.

As to `NC(=O)C(F)(F)C(F)(F)C(N)=O`, the growth inhibition was -28.1%.

Take `COc1ccc(SC(N(C)C)=[N+](C)C)cc1`: the growth inhibition was -17.1%.

Turning to `CCCCc1c(O)nc(NCCCC(N)C(=O)O)[nH]c1=O` (stereo not given), the growth inhibition was -9.55%.

With `CN(C)CCC(O)(c1ccccc1)C(O)(CCN(C)C)c1ccccc1` (stereo not given), the growth inhibition is -3.15%.

Take `Oc1ccc2ccccc2c1-c1c(OC(c2ccccc2)c2ccccc2)ccc2ccccc12`: the growth inhibition was 5.9%.

Turning to `CN1CCC(C[CH2][Sn]([c]2ccccc2)([c]2ccccc2)[c]2ccccc2)CC1`, the growth inhibition is 51.1%.

With `O=C(c1c(F)c(F)c(F)c(F)c1F)n1c(=O)[nH]c2ccccc21`, the growth inhibition was -18.2%.

As to `O=C1OC(=O)c2ccc(SCC(O)CCl)c3cccc1c23` (stereo not given), the growth inhibition is 99.4% (active).

For `O=C(O)C1C(C2c3ccc(O)cc3Oc3cc(O)ccc32)C2(Cl)C(Cl)=C(Cl)C1(Cl)C2(Cl)Cl` (stereo not given), the growth inhibition is 95.3% (active).

Regarding `COc1ccccc1C(=O)C(CN(C)C)CN(C)C`, the growth inhibition is -2.5%.

Turning to `C/C(=N\NC(=O)C[N+](C)(C)C)c1sc(-c2cccnc2)nc1C`, the growth inhibition was 5.4%.

On to `CCOC(C#CC(=O)C(C)C)OCC`, for which the growth inhibition was -17.2%.

On to `O=C1c2cc([N+](=O)[O-])cc3cc([N+](=O)[O-])cc(c23)C(=O)N1CCNCCNCCNCCN1C(=O)c2cc([N+](=O)[O-])cc3cc([N+](=O)[O-])cc(c23)C1=O`, for which the growth inhibition was 85.1% (active).

Take `COc1ccc(C2C(=O)C(Cl)N2Nc2nc(C)cc(=O)[nH]2)cc1OC` (stereo not given): the growth inhibition is 1.45%.

Regarding `NC1=NN(c2ccccc2)C(=O)/C1=C\n1c(=S)[nH]c2ccccc21`, the growth inhibition is -22.4%.

Regarding `O=C(OCCc1ccccc1)C(O)c1ccccc1` (stereo not given), the growth inhibition was 11.3%.

Consider `COC(=O)/C=C(\C(=O)OC)C(C(=O)c1ccccc1)=P(c1ccccc1)(c1ccccc1)c1ccccc1`, for which the growth inhibition is -9.95%.

For the compound `COc1ccc2c(N=[N+]=[N-])cc(C)nc2c1`, the growth inhibition is -42.2%.

`CC(C)N(C(=O)C1C2CCC(CC2)C1C(=O)N(C(C)C)C(C)C)C(C)C` (stereo not given): the growth inhibition is 2.4%.

Take `CC(C)(C)OC(=O)c1c2ccccc2cc2ccccc12`: the growth inhibition was 21.9%.

Turning to `C=CCNC(=S)Nc1ccc(OC(=O)NC(C)(C)C)cc1`, the growth inhibition is 2%.

For the compound `COC(=O)CNC(=O)C(Cc1ccccc1)NC(=O)OCc1ccccc1` (stereo not given), the growth inhibition was -4.95%.

Turning to `CN1C(=O)NC(C)(CCOCc2ccccc2)C1=O` (stereo not given), the growth inhibition is 8.85%.

Take `CCCC(O)C(CC)[N+](=O)[O-]` (stereo not given): the growth inhibition is 13.6%.

For the compound `O=C(O)/C=C/C(=O)Nc1ccc(C(=O)O)cc1`, the growth inhibition is 22.9%.

Take `O=C(NNC(=O)c1cccc2ccccc12)c1ccccc1F`: the growth inhibition is -16.6%.

On to `BrC1(C2(Br)N(c3ccccc3)CCN2c2ccccc2)N(c2ccccc2)CCN1c1ccccc1`, for which the growth inhibition was 53%.

For `COC1CCC(C(C)(C)C)CC1` (stereo not given), the growth inhibition was 2.45%.

Turning to `CCCCCCCCCOCC(COP(=O)([O-])OCC[N+](C)(C)C)OC` (stereo not given), the growth inhibition is 10.2%.

A further experiment can be described thus: NCI Yeast Anticancer Drug Screen. Data for the mec2-1 strain (AID 157). The following applies: S. cerevisiae mec2-1 strain, at 50.0 µM, active compounds read high. The essentials:
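mec2-1 yeast strain, carrying an alteration in DNA damage repair or cell cycle control, was exposed to compounds; growth inhibition was measured relative to vehicle-treated controls.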
Turning to `CN(CCc1ccccn1)C(=S)N/N=C/c1ccccn1`, the growth inhibition was 83.8% (active).

For `CC(C)CC(C)N=C1CC2CCC1(C)C2(C)C` (stereo not given), the growth inhibition was -24.6%.

For `COC1OC(OC)c2cc([N+](=O)[O-])ccc21` (stereo not given), the growth inhibition was 17.3%.

Regarding `CCC(=O)c1ccc(OC(=O)Nc2ccc(Cl)cc2[N+](=O)[O-])cc1`, the growth inhibition is 42.8%.

`CCCCCCC(=O)CC1(C(=O)OC)NC(=S)NC(=O)C1C#N` (stereo not given): the growth inhibition is 6.85%.

Turning to `CCCCCC[N+]12CC=C3COC(=O)C(C)(O)C(C)(O)C(C)C(=O)OC(CC1)C32` (stereo not given), the growth inhibition is -6.15%.

Regarding `Cc1cc(C)[n+](C)c(/C=C/c2ccc([N+](=O)[O-])cc2)n1`, the growth inhibition was 6.95%.

As to `CC1(c2ccccc2)SCCS1`, the growth inhibition was 2.05%.

As for `COC(=O)c1ccc(O)c(CN(C)C)c1`, the growth inhibition is -10.6%.

Consider `Cc1ccc(CO)cc1`, for which the growth inhibition was -6.7%.

In the case of `NC(=S)N/N=C/c1ccccc1S(=O)(=O)O`, the growth inhibition is -12.8%.

Take `NC(=O)C(F)(F)C(F)(F)C(N)=O`: the growth inhibition is -16.8%.

For the compound `COc1ccc(SC(N(C)C)=[N+](C)C)cc1`, the growth inhibition is 1.1%.

For `CCCCc1c(O)nc(NCCCC(N)C(=O)O)[nH]c1=O` (stereo not given), the growth inhibition is -13.8%.

For the compound `CN(C)CCC(O)(c1ccccc1)C(O)(CCN(C)C)c1ccccc1` (stereo not given), the growth inhibition was -14.8%.

As for `Oc1ccc2ccccc2c1-c1c(OC(c2ccccc2)c2ccccc2)ccc2ccccc12`, the growth inhibition is -19.2%.

As to `CN1CCC(C[CH2][Sn]([c]2ccccc2)([c]2ccccc2)[c]2ccccc2)CC1`, the growth inhibition is 99.3% (active).

`O=C(c1c(F)c(F)c(F)c(F)c1F)n1c(=O)[nH]c2ccccc21`: the growth inhibition was 13.2%.

`O=C1OC(=O)c2ccc(SCC(O)CCl)c3cccc1c23` (stereo not given): the growth inhibition is 99.5% (active).

As for `O=C(O)C1C(C2c3ccc(O)cc3Oc3cc(O)ccc32)C2(Cl)C(Cl)=C(Cl)C1(Cl)C2(Cl)Cl` (stereo not given), the growth inhibition was 94.4% (active).

Regarding `COc1ccccc1C(=O)C(CN(C)C)CN(C)C`, the growth inhibition was -19.2%.

For the compound `C/C(=N\NC(=O)C[N+](C)(C)C)c1sc(-c2cccnc2)nc1C`, the growth inhibition is -26.1%.

Turning to `CCOC(C#CC(=O)C(C)C)OCC`, the growth inhibition was 3.15%.

Consider `O=C1c2cc([N+](=O)[O-])cc3cc([N+](=O)[O-])cc(c23)C(=O)N1CCNCCNCCNCCN1C(=O)c2cc([N+](=O)[O-])cc3cc([N+](=O)[O-])cc(c23)C1=O`, for which the growth inhibition was 90.4% (active).

Regarding `COc1ccc(C2C(=O)C(Cl)N2Nc2nc(C)cc(=O)[nH]2)cc1OC` (stereo not given), the growth inhibition was -18.9%.

For the compound `NC1=NN(c2ccccc2)C(=O)/C1=C\n1c(=S)[nH]c2ccccc21`, the growth inhibition was -19.9%.

Turning to `O=C(OCCc1ccccc1)C(O)c1ccccc1` (stereo not given), the growth inhibition is -6.05%.

On to `COC(=O)/C=C(\C(=O)OC)C(C(=O)c1ccccc1)=P(c1ccccc1)(c1ccccc1)c1ccccc1`, for which the growth inhibition is 8.7%.

For `COc1ccc2c(N=[N+]=[N-])cc(C)nc2c1`, the growth inhibition is -1.45%.

For the compound `CC(C)N(C(=O)C1C2CCC(CC2)C1C(=O)N(C(C)C)C(C)C)C(C)C` (stereo not given), the growth inhibition is 17.5%.

Take `CC(C)(C)OC(=O)c1c2ccccc2cc2ccccc12`: the growth inhibition is 12.4%.

As to `C=CCNC(=S)Nc1ccc(OC(=O)NC(C)(C)C)cc1`, the growth inhibition was 29.4%.

Consider `COC(=O)CNC(=O)C(Cc1ccccc1)NC(=O)OCc1ccccc1` (stereo not given), for which the growth inhibition is -3.75%.

On to `CN1C(=O)NC(C)(CCOCc2ccccc2)C1=O` (stereo not given), for which the growth inhibition is 0.45%.

On to `CCCC(O)C(CC)[N+](=O)[O-]` (stereo not given), for which the growth inhibition was 0.95%.

As for `O=C(O)/C=C/C(=O)Nc1ccc(C(=O)O)cc1`, the growth inhibition was -27.3%.

`O=C(NNC(=O)c1cccc2ccccc12)c1ccccc1F`: the growth inhibition was -12.6%.

Regarding `BrC1(C2(Br)N(c3ccccc3)CCN2c2ccccc2)N(c2ccccc2)CCN1c1ccccc1`, the growth inhibition was -1.55%.

On to `COC1CCC(C(C)(C)C)CC1` (stereo not given), for which the growth inhibition is -11.6%.

Consider `CCCCCCCCCOCC(COP(=O)([O-])OCC[N+](C)(C)C)OC` (stereo not given), for which the growth inhibition was 13.3%.
